Columns and labels:
Format in all cases: functional
[1] = tested on: Plasmodium falciparum; assay: GSK_TCMDC: Inhibition of Plasmodium falciparum 3D7 in whole red blood cells, using parasite LDH activity as an index of growth. Test compounds present at 2uM
[2] = tested on: Plasmodium falciparum; assay: GSK_TCMDC: Inhibition of Plasmodium falciparum Dd2 in whole red blood cells, using parasite LDH activity as an index of growth. Test compounds present at 2uM
[3] = tested on: HepG2; assay: GSK_TCMDC: Percent inhibition of human HepG2 cell line. Test compounds present at 10uM.

SMILES | Inhibition [1] [%] | Inhibition [2] [%] | Inhibition [3] [%]
COC(=O)c1cccc(NC(=O)NC2CCN(c3ccnc(Nc4ccc(F)cc4)n3)C2)c1 (stereo not given) | 100 | 83 | 5
O=C(O)C(F)(F)F.O=S(=O)(NCCN1CCCC1)c1ccc(-c2cccc(CNCc3ccc(F)cc3)c2)cc1 | 100 | 41 | 76
CC(C)CC(NC(=O)c1cccc(OCCN2CCOCC2)c1)C(=O)NC(/C=N/NC(=O)c1ccccc1)CCc1ccccc1 (stereo not given) | 96 | 88 | 0
CCCCC(CC)C(=O)C(NC(=O)[C@H](CSC(c1ccccc1)(c1ccccc1)c1ccccc1)NC(=O)OC(C)(C)C)C(=O)OC (stereo not given in full) | 88 | 31 | 8
CN(C)CCCN(C)c1cccc2c1nc(-c1cccnc1)n2CCNCc1ccccc1.O=C(O)C(F)(F)F | 89 | 88 | 4
O=c1ccc2ccc(F)cc2n1CCN1CCC(NCc2ccc(-c3ccccn3)s2)CC1 | 98 | 30 | 0
Fc1ccc2[nH]c(-c3ccc(-c4ccc(CNCC5CCCO5)cc4)cc3)nc2c1.O=C(O)C(F)(F)F (stereo not given) | 100 | 100 | 26
CCCCCCOc1ccccc1C(=O)NCCOc1ccc(Cl)cc1 | 84 | 37 | 16
Cc1cc(NCCc2ccccc2)nc(NC(=N)Nc2ccccc2Cl)n1 | 100 | 7 | 20
CN1CCCC1CNS(=O)(=O)c1ccc(C(=O)NCC2CC2)cc1.O=C(O)C(F)(F)F (stereo not given) | 91 | 0 | 17

Source: ChEMBL document CHEMBL1157539, “Thousands of chemical starting points for antimalarial lead identification” (Nature, 2010)
